DRD3 agonist = agonists of human D3 dopamine receptor; D3R DiscoveRx beta-arrestin cells, luminescence, 90 min; P35462; max activation, %; 410,000 tested, 0.58% active; in the data active = max activation above about 30%
Target sequence (P35462 whole entry, looked up): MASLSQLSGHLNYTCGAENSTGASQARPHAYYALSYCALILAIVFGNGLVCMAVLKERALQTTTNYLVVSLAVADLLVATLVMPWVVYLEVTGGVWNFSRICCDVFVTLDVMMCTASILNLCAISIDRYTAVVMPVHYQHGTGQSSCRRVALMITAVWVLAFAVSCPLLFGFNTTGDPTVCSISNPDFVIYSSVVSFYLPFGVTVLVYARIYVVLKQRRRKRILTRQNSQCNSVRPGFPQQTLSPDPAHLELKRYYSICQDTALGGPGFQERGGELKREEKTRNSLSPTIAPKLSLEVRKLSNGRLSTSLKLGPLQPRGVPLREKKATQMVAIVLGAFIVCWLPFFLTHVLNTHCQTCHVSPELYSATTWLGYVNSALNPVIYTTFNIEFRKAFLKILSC
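Cells at 1500/well, incubated overnight, then treated with pinned compounds (dopamine as control) for 90 min at 37 degrees C. DiscoveRx reagent added for 30 - 60 minutes at room temperature; luminescence read.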
D1 potentiator = potentiators of human D1 dopamine receptor; P21728; HEK293 TREx D1 cells, calcium flux, dopamine EC20 potentiation; potentiation, % at 10 µM; 360,000 tested, 0.036% active; AID 504651; in the data active = potentiation above about 30%
D1 antagonist = antagonists of human D1 dopamine receptor; activity change, negative = inhibition, % at 10 µM; P21728; HEK293 TREx D1 cells, calcium flux, dopamine EC80; hits give low values; 360,000 tested, 3.2% active; in the data active = activity change below about -30%
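Calcium flux readout: force-coupled, inducible Hek293 Trex D1 line, cells induced overnight at 30 C with tetracycline, dye-loaded 30–90 min at RT. Antagonism scored against EC80 dopamine challenge given 180 s after compound.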
DRD3 antagonist = D3 dopamine receptor (human) antagonism; P35462; D3R cells, DiscoveRx beta-arrestin luminescence, antagonist mode; hits give low values; AID 652054; 360,000 tested, 2.5% active; max response, negative = inhibition, %; in the data active = max response below about -50%; inconclusive = no clear call, values can overlap the other calls
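Cells expressing the human receptor were seeded at 1500 cells/well, incubated overnight at 37 degrees C in 5% CO2, then exposed to library compounds with dopamine controls for 90 minutes at 37 degrees C before luminescent detection.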
D1 agonist = activates the human D1 dopamine receptor. P21728. HEK293 T-REx D1 cells, calcium flux, agonist mode. activation, % at 2 µM. 360,000 tested, 1% active. AID 504660; in the data active = activation above about 30%
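Tetracycline-induced HEK293 TREx D1 cells, force-coupled to calcium signalling, were dye-loaded with a no-wash calcium kit. Compound was pin-added after a 10 s baseline. Fluorescence was read kinetically at 1 cycle/s for 180 s, with calcium rises flagged as agonism.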
Chronic BCR inh = chronic active BCR signaling inhibition; ABC-DLBCL IkBa-CBG/CBR reporter, luminescence ratio, 4 h; Potency, µM (highest dose often 46.1 µM), actives largely listed as inhibitors; 340,000 tested, 0.05% active; active = well fitted inhibition curve with a large enough effect in the signal ratio, with a control signal flat, not every such curve was filed as active; inconclusive = small, poorly fitted or top-dose-only effect, or effect the other way, or a change in a side signal; the % refers to the signal ratio
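TMD8 ABC-DLBCL cells carrying doxycycline-inducible green luciferase fused to IkappaBalpha plus unfused red luciferase were exposed to compounds (up to 46 uM) for 4 hrs at 37C. Activity came from the overlap-corrected green/red luminescence ratio.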
A number is an active result; - = inactive; ? = inconclusive; . = no result shown. Rows were chosen to be rich in hits. Some 6% of all compounds tested hit in one or more screens of this group.

SMILES	DRD3 agonist	D1 potentiator	D1 antagonist	DRD3 antagonist	D1 agonist	Chronic BCR inh
COc1ccccc1C(=O)Nc1ccccc1SC(=O)c1ccccc1OC	-	-	-	-57	-	?
O=C1OCC2OC(O)C(O)C(O)C2OC(=O)c2cc(O)c(O)c(O)c2-c2c(O)c(O)c3oc(=O)c4c(c(O)c(O)c5oc(=O)c2c3c54)-c2c1cc(O)c(O)c2O (stereo unspecified)	.	-	-	.	-	-
COc1ccc(-c2cn(Cc3ccc4ccccc4c3)nn2)cc1	-	-	-31.9	-	-	-
CC(OC(=O)Cc1c[nH]c2ccccc12)C(=O)NC1CCCCC1C (stereo unspecified)	-	-	-31	-	-	-
Cn1c(=O)c2cc(NC(=O)NCCc3cccs3)ccc2n1C/C=C/c1ccccc1	-	.	.	-	.	.
COc1ccc(C(C)=O)cc1CSc1nnnn1-c1ccc(O)cc1	-	-	-35	-	-	-
CCN1C(=O)C2(c3ccccc31)c1c(oc3ccccc3c1=O)C(=O)N2CCOC (stereo unspecified)	-	-	-	.	-	.
Cc1ccc(F)c(S(=O)(=O)NC(=O)C2(C)CCN2C(=O)c2cccc3ccccc23)c1 (stereo unspecified)	71.6	.	.	-	.	.
Cc1cc(NC(=O)C2Oc3ccccc3OC2C)no1 (stereo unspecified)	-	-	-	-138.0	-	-
NC(=O)CC(NC(=O)Cc1cccc2ccccc12)c1ccc(N2CCCCCC2)c([N+](=O)[O-])c1 (stereo unspecified)	-	-	-	-68.1	-	-
Cc1ccc(-n2nc(C)c(C(=O)NCCCN3CCN(c4ccccc4F)CC3)c2-n2cccc2)cc1	-	-	-47	.	-	.
CCCCNC(=O)CN1C(=O)NC2NC(=O)NC21 (stereo unspecified)	-	-	-43	-	-	-
Clc1ccc(Nc2ccc(Cl)nn2)cc1	-	-	-	-	-	?
CCOC(=O)c1[nH]c(C)c(C(=O)NCc2ccccc2Cl)c1C	-	-	-	.	-	.
CC(C)(C)NCC(O)CSc1nc(-c2ccc(C(N)=O)s2)cs1 (stereo unspecified)	-	.	.	.	.	.
O=C(O)C1CCCCC1C(=O)Nc1ccccc1F (stereo unspecified)	-	-	-	-51	-	?
CCOc1cc(/C=C(\C#N)C(=O)Nc2ccc(C)cc2)ccc1OCc1cc(=O)n2nc(CC)sc2n1	48	-	-	.	-	.
Cc1cccc(NC(=O)c2cccc(N3C(=O)C4CCC(C)CC4C3=O)c2)c1C (stereo unspecified)	-	-	-49	?	-	-
CCCC(=O)Nc1ccc(C(=O)NCc2ccccc2Cl)cc1	-	-	-	-	-	-
O=CN1CCN(C(C(=O)NC2CCCCC2)c2ccc(Cl)cc2)CC1 (stereo unspecified)	-	.	.	-	.	.
COc1ccc(C(CNC(=O)c2ccc(S(=O)(=O)N3CCCC3)cc2)N(C)C)cc1OC (stereo unspecified)	-	-	-	-	-	-
COCCNC(=S)N1CCC(C(=O)c2ccc3c(c2)OCCO3)CC1	-	-	-	-	-	-
O=C(NNC(=O)c1ccc2c(=O)n3c(nc2c1)CCC3)c1cccc(Cl)c1	-	-	-32	-	-	?
O=C(Nc1ccc(SC(F)F)cc1)c1ccc(F)cc1	-	-	-36.6	-	-	?
CSc1ccc(CNC(=O)c2ccc3c(c2)N(C)C(=O)C2CCCCN32)cc1 (stereo unspecified)	-	-	-	.	-	.
SMILES	DRD3 agonist	D1 potentiator	D1 antagonist	DRD3 antagonist	D1 agonist	Chronic BCR inh
COc1ccccc1C(CC(=O)Nc1ccc(C)c(C)c1)c1ccc(OC(C)C)cc1 (stereo unspecified)	-	-	-	-	-	-
COc1cc(/C=C(\C#N)c2nc3c(s2)CCCC3)ccc1O	.	-	-	.	60	?
Cc1nc(-n2nc(C)c(Cc3ccccc3Cl)c2C)sc1C(=O)N1CCC(C)CC1	-	-	-	.	-	.
Cc1nc(C(=O)Nc2cc(F)cc(Cl)c2)sc1C1(C)CC(c2ccccc2)=NO1 (stereo unspecified)	41	.	.	-	.	.
O=C(NCCN1CCc2ccccc2C1)C1CCN(S(=O)(=O)N2CCC3(CC2)OCCO3)CC1	-	-	-	-60	-	-
COC(=O)c1ccccc1NC(=O)CSc1nnnn1C1CCCCC1	-	-	-	-	-	?
COc1ccnc(N=CNOCc2cccc(Cl)c2Cl)c1C#N	-	-	-58.3	-	-	-
